Assay results: PubChem BioAssay (NCATS)
Inconclusive results are not listed. Activity calls are given as the source filed them. Calls come from the whole dose curve; as a rule, active = well fitted curve in the direction sought with a large enough effect; inconclusive = small, poorly fitted or top-dose-only effect, or another doubt; inactive = no such curve, though single readings can be large; an effect the other way counts as inactive or inconclusive.

Experiments:
[1] = target: ATP-dependent 6-phosphofructokinase (Trypanosoma brucei brucei) (UniProt O15648); assay: qHTS Assay to Find Inhibitors of T. brucei phosphofructokinase: hit validation (AID 492961); note: % is set by controls: 0 for no effect and ±100 for the full control effect
Method in brief: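 Luminescence from ADP-Glo reports ADP generated as T. brucei PFK (1.25 nM) phosphorylates 0.5 mM fructose-6-phosphate using 0.1 mM ATP. Reactions ran 45 min at room temperature, pH 8.0.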

[2] = qHTS profiling for inhibitors of Plasmodium falciparum proliferation (AID 504749);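 note: 0% = DMSO vehicle and full inhibition = artemisinin control; nearly all actives have a fitted effect of over 60% in size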; details: P. falciparum in erythrocytes, SYBR Green DNA, 72 h, at 28.7 µM (top of the series)
Method in brief: (§1)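 Each compound contacts P. falciparum-infected red blood cells for 72 h at 37 C; lysis buffer (Tris, EDTA, saponin, Triton X, SYBR Green I) is added and fluorescence measured next morning; values normalized to controls.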

[3] = tested on: 3D7; assay: as above; details: P. falciparum in erythrocytes, SYBR Green DNA, 72 h; series mostly up to 28.7 µM
Method in brief: as §1

[4] = tested on: 7G8; assay: as above; details: P. falciparum in erythrocytes, SYBR Green DNA, 72 h; series mostly up to 28.7 µM
Method in brief: as §1

[5] = tested on: AS120; assay: as above; details: P. falciparum in erythrocytes, SYBR Green DNA, 72 h; series mostly up to 28.7 µM
Method in brief: as §1

[6] = tested on: ATS189; assay: as above; details: P. falciparum in erythrocytes, SYBR Green DNA, 72 h; series mostly up to 28.7 µM
Method in brief: as §1

[7] = tested on: CP185; assay: as above; details: P. falciparum in erythrocytes, SYBR Green DNA, 72 h; series mostly up to 28.7 µM
Method in brief: as §1

[8] = tested on: CP191; assay: as above; details: P. falciparum in erythrocytes, SYBR Green DNA, 72 h; series mostly up to 28.7 µM
Method in brief: as §1

[9] = tested on: CP192; assay: as above; details: P. falciparum in erythrocytes, SYBR Green DNA, 72 h; series mostly up to 28.7 µM
Method in brief: as §1

[10] = tested on: CP194; assay: as above; details: P. falciparum in erythrocytes, SYBR Green DNA, 72 h; series mostly up to 28.7 µM
Method in brief: as §1

[11] = tested on: CP201; assay: as above; details: P. falciparum in erythrocytes, SYBR Green DNA, 72 h; series mostly up to 28.7 µM
Method in brief: as §1

[12] = tested on: CP203; assay: as above; details: P. falciparum in erythrocytes, SYBR Green DNA, 72 h; series mostly up to 28.7 µM
Method in brief: as §1

[13] = tested on: CP237; assay: as above; details: P. falciparum in erythrocytes, SYBR Green DNA, 72 h; series mostly up to 28.7 µM
Method in brief: as §1

[14] = tested on: CP238; assay: as above; details: P. falciparum in erythrocytes, SYBR Green DNA, 72 h; series mostly up to 28.7 µM
Method in brief: as §1

[15] = tested on: CP247; assay: as above; details: P. falciparum in erythrocytes, SYBR Green DNA, 72 h; series mostly up to 28.7 µM
Method in brief: as §1

[16] = tested on: CP286; assay: as above; details: P. falciparum in erythrocytes, SYBR Green DNA, 72 h; series mostly up to 28.7 µM
Method in brief: as §1

[17] = tested on: DFO2036; assay: as above; details: P. falciparum in erythrocytes, SYBR Green DNA, 72 h; series mostly up to 28.7 µM
Method in brief: as §1

[18] = tested on: DIV30; assay: as above; details: P. falciparum in erythrocytes, SYBR Green DNA, 72 h; series mostly up to 28.7 µM
Method in brief: as §1

[19] = tested on: HB3; assay: as above; details: P. falciparum in erythrocytes, SYBR Green DNA, 72 h; series mostly up to 28.7 µM
Method in brief: as §1

[20] = tested on: P94_40; assay: as above; details: P. falciparum in erythrocytes, SYBR Green DNA, 72 h; series mostly up to 28.7 µM
Method in brief: as §1

Chain of ATP-dependent 6-phosphofructokinase (Trypanosoma brucei brucei) (O15648 whole entry, looked up): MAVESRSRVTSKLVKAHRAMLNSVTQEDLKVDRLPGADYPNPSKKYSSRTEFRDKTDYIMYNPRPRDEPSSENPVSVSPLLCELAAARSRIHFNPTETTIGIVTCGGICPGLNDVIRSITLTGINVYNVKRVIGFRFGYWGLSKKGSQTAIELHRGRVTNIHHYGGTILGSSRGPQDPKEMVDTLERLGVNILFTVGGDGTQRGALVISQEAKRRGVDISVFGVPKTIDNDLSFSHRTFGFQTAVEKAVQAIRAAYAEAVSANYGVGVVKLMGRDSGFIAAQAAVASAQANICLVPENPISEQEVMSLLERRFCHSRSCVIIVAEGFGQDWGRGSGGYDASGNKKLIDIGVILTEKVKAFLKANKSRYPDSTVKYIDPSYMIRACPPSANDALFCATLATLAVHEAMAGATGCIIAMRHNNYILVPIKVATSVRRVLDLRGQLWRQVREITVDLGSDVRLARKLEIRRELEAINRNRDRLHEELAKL

O=C1[C@@H]2C[C@@H]3C[C@H]1C[C@@](O)(C3)C2
inactive: Potency [1] | activity, negative = inhibition ([2]; parasite line A) -0.632% | activity, negative = inhibition ([2]; parasite line B) 11.7% | Potency [3] | Potency [4] | Potency [5] | Potency [6] | Potency [7] | Potency [8] | Potency [9] | Potency [10] | Potency [11] | Potency [12] | Potency [13] | Potency [14] | Potency [15] | Potency [16] | Potency [17] | Potency [18] | Potency [19] | Potency [20]

CC1(C)SC2C(NC(=O)C(C(=O)O)c3ccccc3)C(=O)N2C1C(=O)O (stereo not given)
inactive: Potency [1] | activity, negative = inhibition ([2]; parasite line A) 5.75% | activity, negative = inhibition ([2]; parasite line B) 2.54% | Potency [3] | Potency [4] | Potency [5] | Potency [6] | Potency [7] | Potency [8] | Potency [9] | Potency [10] | Potency [11] | Potency [12] | Potency [13] | Potency [14] | Potency [15] | Potency [16] | Potency [17] | Potency [18] | Potency [19] | Potency [20]

OCC1O[C@H](O[C@H]2C(O)C(O)C(O)O[C@@H]2CO)C(O)C(O)C1O (stereo not given in full)
inactive: Potency [1] | activity, negative = inhibition ([2]; parasite line A) 7.88% | activity, negative = inhibition ([2]; parasite line B) 6.42% | Potency [3] | Potency [4] | Potency [5] | Potency [6] | Potency [7] | Potency [8] | Potency [9] | Potency [10] | Potency [11] | Potency [12] | Potency [13] | Potency [14] | Potency [15] | Potency [16] | Potency [17] | Potency [18] | Potency [19] | Potency [20]

Cc1ccc(Nc2ncccc2C(=O)O)cc1C
inactive: Potency [1] | activity, negative = inhibition ([2]; parasite line A) 6.4% | activity, negative = inhibition ([2]; parasite line B) 7.72% | Potency [3] | Potency [4] | Potency [5] | Potency [6] | Potency [7] | Potency [8] | Potency [9] | Potency [10] | Potency [11] | Potency [12] | Potency [13] | Potency [14] | Potency [15] | Potency [16] | Potency [17] | Potency [18] | Potency [19] | Potency [20]

CCN1CCN(C(=O)NC(C(=O)NC2C(=O)N3C(C(=O)O)=C(CSc4nnnn4C)CSC23)c2ccc(O)cc2)C(=O)C1=O (stereo not given)
inactive: Potency [1] | activity, negative = inhibition ([2]; parasite line A) 1.12% | activity, negative = inhibition ([2]; parasite line B) -9.29% | Potency [3] | Potency [4] | Potency [5] | Potency [6] | Potency [7] | Potency [8] | Potency [9] | Potency [10] | Potency [11] | Potency [12] | Potency [13] | Potency [14] | Potency [15] | Potency [16] | Potency [17] | Potency [18] | Potency [19] | Potency [20]

CCCCC/C(C=O)=C/c1ccccc1
inactive: Potency [1] | activity, negative = inhibition ([2]; parasite line A) -0.781% | activity, negative = inhibition ([2]; parasite line B) -10.8% | Potency [3] | Potency [4] | Potency [5] | Potency [6] | Potency [7] | Potency [8] | Potency [9] | Potency [10] | Potency [11] | Potency [12] | Potency [13] | Potency [14] | Potency [15] | Potency [16] | Potency [17] | Potency [18] | Potency [19] | Potency [20]

CCN(CC)C(=O)Nc1ccc(OC[C@H](O)CNC(C)(C)C)c(C(C)=O)c1
inactive: Potency [1] | activity, negative = inhibition ([2]; parasite line A) 5.16% | activity, negative = inhibition ([2]; parasite line B) -3.7% | Potency [3] | Potency [4] | Potency [5] | Potency [6] | Potency [7] | Potency [8] | Potency [9] | Potency [10] | Potency [11] | Potency [12] | Potency [13] | Potency [14] | Potency [15] | Potency [16] | Potency [17] | Potency [18] | Potency [19] | Potency [20]

C/C1=C2/[N-]C(C(CC(N)=O)[C@@]2(C)CCC(=O)NCC(C)OP(=O)([O-])O[C@H]2[C@@H](O)[C@@H](n3cnc4cc(C)c(C)cc43)O[C@@H]2CO)[C@]2(C)N=C(/C(C)=C3N=C(/C=C4N=C1C(CCC(N)=O)C\4(C)C)[C@@H](CCC(N)=O)[C@]\3(C)CC(N)=O)[C@@H](CCC(N)=O)[C@]2(C)CC(N)=O.CC(=O)O.[Co] (stereo not given in full)
inactive: Potency [1] | activity, negative = inhibition ([2]; parasite line A) -2.13% | activity, negative = inhibition ([2]; parasite line B) -2.9% | Potency [3] | Potency [4] | Potency [5] | Potency [6] | Potency [7] | Potency [8] | Potency [9] | Potency [10] | Potency [11] | Potency [12] | Potency [13] | Potency [14] | Potency [15] | Potency [16] | Potency [17] | Potency [18] | Potency [19] | Potency [20]

CCCCCCCCCCCC(=O)OCC(O)C1OCC(O)C1O (stereo not given)
inactive: Potency [1] | activity, negative = inhibition ([2]; parasite line A) -2.73% | activity, negative = inhibition ([2]; parasite line B) 8.41% | Potency [3] | Potency [4] | Potency [5] | Potency [6] | Potency [7] | Potency [8] | Potency [9] | Potency [10] | Potency [11] | Potency [12] | Potency [13] | Potency [14] | Potency [15] | Potency [16] | Potency [17] | Potency [18] | Potency [19] | Potency [20]

CCCC[C@H](O)c1ccccc1
inactive: Potency [1] | activity, negative = inhibition ([2]; parasite line A) -2.26% | activity, negative = inhibition ([2]; parasite line B) -1.87% | Potency [3] | Potency [4] | Potency [5] | Potency [6] | Potency [7] | Potency [8] | Potency [9] | Potency [10] | Potency [11] | Potency [12] | Potency [13] | Potency [14] | Potency [15] | Potency [16] | Potency [17] | Potency [18] | Potency [19] | Potency [20]
